Our source for the growth values is PubChem BioAssay (NCI).

The structures appear in SMILES notation. About 83,000 compounds went through this panel and 20% of them were active in at least one assay; those are over-represented in the sample as a whole.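 Single-dose data. Exposure time 48 hours. Values below 10 considered active.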 Values without a mark were called inactive. Activity calls are given as the source filed them.

Among the test systems are SR leukemia; RPMI-8226 leukemia; OVCAR-8 ovarian; OVCAR-5 ovarian; OVCAR-4 ovarian; SK-OV-3 ovarian; IGROV1 ovarian; OVCAR-3 ovarian; HS 578T breast; NCI/ADR-RES ovarian; T-47D breast; BT-549 breast; MDA-MB-435 melanoma; SW-620 colon; MCF7 breast; HCT-116 colon; HCC-2998 colon; KM12 colon; MDA-MB-468 breast.
Holding throughout (experiment): NCI-60 one-dose screen, 48 h (100 = growth as untreated, 0 = no growth, -100 = all killed)
Holding throughout (settings): 10 µM unless noted

Regarding `CC1(C)CC[C@]2(C(=O)O)CC[C@]3(C)C(=CCC4[C@@]5(C)C[C@@H](O)[C@@H]6OC(c7cccc(Br)c7)OC[C@@]6(C)C5CC[C@]43C)C2C1` (some centres not stated), the growth in the assay with SR leukemia was 30.6%; with RPMI-8226 leukemia, 18.9%; in the assay with OVCAR-8 ovarian it was 40%; with OVCAR-5 ovarian it was 67.5%; with OVCAR-4 ovarian, 52.4%; in the assay with SK-OV-3 ovarian it was 101%. In addition, the growth in the assay on IGROV1 ovarian was 66.7%; in the assay with OVCAR-3 ovarian it was 34.9%; in the assay with HS 578T breast, 65.3%; in the assay on NCI/ADR-RES ovarian, 40.6%; with T-47D breast it was 39.4%; in the assay on BT-549 breast, 44.4%. The growth in the assay with MDA-MB-435 melanoma was 61.2%; in the assay on SW-620 colon, 25%; with MCF7 breast, 18.6%; in the assay with HCT-116 colon, 10.8%; in the assay with HCC-2998 colon, 34.8%; in the assay on KM12 colon it was 20.8%. For the same molecule, the growth in the assay on MDA-MB-468 breast was 23.6%.

On to `Cc1ccc(-c2nc(Nc3ccccc3S(N)(=O)=O)c3ccccc3n2)cc1`, for which the growth is 46.7% in the assay on SR leukemia; 59.7% in the assay with RPMI-8226 leukemia; 55.6% with OVCAR-8 ovarian; 85.3% with OVCAR-5 ovarian; 74.2% in the assay with OVCAR-4 ovarian; 91.4% in the assay on SK-OV-3 ovarian. The growth in the assay on IGROV1 ovarian was 82.3%; in the assay with OVCAR-3 ovarian, 97.1%; in the assay on HS 578T breast, 76.8%; in the assay with NCI/ADR-RES ovarian, 55.7%; with T-47D breast, 90.8%; with BT-549 breast, 115%. The growth was 85.4% in the assay with MDA-MB-435 melanoma; 85.8% in the assay on SW-620 colon; 81.6% with MCF7 breast; 40% in the assay on HCT-116 colon; 104% in the assay on HCC-2998 colon; 65.3% in the assay with KM12 colon. The growth with MDA-MB-468 breast is 98.4%.

As to `COc1ccc(/C=C/c2nc3ccccc3nc2Nc2cccc(C)c2)cc1`, the growth in the assay on SR leukemia was 85.8%; with RPMI-8226 leukemia, 95.7%; with OVCAR-8 ovarian, 98%; in the assay with OVCAR-5 ovarian, 108%; with OVCAR-4 ovarian, 91.6%; in the assay on SK-OV-3 ovarian it was 95.9%. Besides, the growth in the assay on IGROV1 ovarian is 82.1%; in the assay on OVCAR-3 ovarian, 104%; in the assay with HS 578T breast, 92.3%; in the assay with NCI/ADR-RES ovarian it was 105%; in the assay on T-47D breast, 77.7%; in the assay with BT-549 breast it was 99.9%. Besides, the growth is 98.3% with MDA-MB-435 melanoma; 95.3% in the assay with SW-620 colon; 67.3% in the assay on MCF7 breast; 87.3% in the assay with HCT-116 colon; 116% in the assay on HCC-2998 colon; 97.2% with KM12 colon. In the assay with MDA-MB-468 breast, the growth was 101%.

Take `C=C1CCC2C3(C)COC(c4ccc(F)cc4)OC3CCC2(C)C1CC(O)C1=CCOC1=O` (configuration not stated): the growth is 21.6% in the assay with SR leukemia; 21.9% in the assay with RPMI-8226 leukemia; -2.76% (active) in the assay on OVCAR-8 ovarian; 51% with OVCAR-5 ovarian; 53.8% in the assay with OVCAR-4 ovarian; 98% in the assay on SK-OV-3 ovarian. Further, the growth in the assay on IGROV1 ovarian was 36.5%; in the assay on OVCAR-3 ovarian, 63.4%; in the assay on HS 578T breast it was 71%; in the assay on NCI/ADR-RES ovarian, 0.657% (active); with T-47D breast it was 31.6%; in the assay on BT-549 breast it was -31.9% (active). In addition, the growth was 29.6% with MDA-MB-435 melanoma; 2.53% (active) in the assay on SW-620 colon; 12.3% with MCF7 breast; -50.2% (active) with HCT-116 colon; 24.3% in the assay on HCC-2998 colon; 49.7% in the assay with KM12 colon. Moreover, the growth with MDA-MB-468 breast is 18.8%.

In the case of `COc1ccc(N2N=C(c3ccc4c(c3)OCO4)CC2c2cccc(NC(=O)CCCNS(=O)(=O)c3ccc(F)cc3)c2)cc1` (configuration not stated), the growth is 18.3% in the assay on SR leukemia; 39.4% in the assay on RPMI-8226 leukemia; 78.8% with OVCAR-8 ovarian; 99.2% with OVCAR-5 ovarian; 57.5% in the assay with OVCAR-4 ovarian; 83.5% in the assay with SK-OV-3 ovarian. Further, the growth was 90.7% in the assay with IGROV1 ovarian; 81.3% with OVCAR-3 ovarian; 67.2% in the assay on HS 578T breast; 84.5% with NCI/ADR-RES ovarian; 53% in the assay on T-47D breast; 97.3% in the assay with BT-549 breast. The growth in the assay with MDA-MB-435 melanoma was 63.2%; in the assay with SW-620 colon it was 86.2%; in the assay on MCF7 breast, 42.2%; in the assay on HCT-116 colon, 49.9%; in the assay on HCC-2998 colon, 60.1%; in the assay with KM12 colon it was 41.3%. Further, in the assay with MDA-MB-468 breast, the growth is 35.5%.

For the molecule `S=C(Nc1ccccc1)Nc1ccc(OCc2nc3ccccc3[nH]2)cc1`, the growth in the assay with SR leukemia is 32.5%; in the assay with RPMI-8226 leukemia, 39.2%; with OVCAR-8 ovarian, 35.8%; with OVCAR-5 ovarian, 66.3%; in the assay on OVCAR-4 ovarian, 38.9%; in the assay with SK-OV-3 ovarian it was 86.6%. The growth is 56.3% in the assay on IGROV1 ovarian; 29% in the assay with OVCAR-3 ovarian; 50.6% in the assay with HS 578T breast; 43% in the assay on NCI/ADR-RES ovarian; 36.1% in the assay on T-47D breast; 49.4% with BT-549 breast. Besides, the growth is 24.6% in the assay on MDA-MB-435 melanoma; 48% with SW-620 colon; 20.2% in the assay with MCF7 breast; 35.6% in the assay on HCT-116 colon; 17.3% in the assay with HCC-2998 colon; -32% (active) in the assay on KM12 colon. Besides, the growth in the assay on MDA-MB-468 breast was 21.9%.

`CN(C)c1nc(NCCNS(=O)(=O)c2ccc(C(=O)/C=C/c3ccc(Cl)cc3)cc2)nc(Nc2ccc(F)cc2)n1`: the growth with SR leukemia was -41.1% (active); in the assay on RPMI-8226 leukemia, -17.6% (active); in the assay with OVCAR-8 ovarian it was -73.5% (active); in the assay with OVCAR-5 ovarian, -67% (active); in the assay on OVCAR-4 ovarian, -28.3% (active); in the assay with SK-OV-3 ovarian it was 26%. Moreover, the growth in the assay with IGROV1 ovarian was -49.6% (active); in the assay on OVCAR-3 ovarian it was -94.8% (active); with HS 578T breast, 25.8%; with NCI/ADR-RES ovarian, -83.5% (active); with T-47D breast, -10% (active); in the assay with BT-549 breast, -66.9% (active). Also, the growth in the assay on MDA-MB-435 melanoma is -87.8% (active); with SW-620 colon it was -95.1% (active); with MCF7 breast, -77.1% (active); with HCT-116 colon, -91.4% (active); with HCC-2998 colon, -91.6% (active); in the assay with KM12 colon it was -83.6% (active). Further, the growth in the assay with MDA-MB-468 breast was -25.9% (active).

Consider `CCCSc1nc(NCCc2c[nH]c3ccccc23)c(C#N)c(-c2ccccc2)n1`, for which the growth in the assay on SR leukemia was 8.87% (active); with RPMI-8226 leukemia, 44.5%; in the assay on OVCAR-8 ovarian, 82.1%; in the assay with OVCAR-5 ovarian it was 91.8%; in the assay on OVCAR-4 ovarian it was 82.1%; in the assay with SK-OV-3 ovarian, 91%. Moreover, the growth in the assay with IGROV1 ovarian is 100%; in the assay on OVCAR-3 ovarian, 100%; with HS 578T breast it was 66.8%; in the assay on NCI/ADR-RES ovarian, 69%; in the assay on T-47D breast, 16.1%; in the assay on BT-549 breast, 89.3%. The growth with MDA-MB-435 melanoma was 83.4%; in the assay on SW-620 colon, 56.9%; in the assay with MCF7 breast it was 24.9%; in the assay on HCT-116 colon, 32%; in the assay with HCC-2998 colon it was 59.9%; in the assay on KM12 colon, 42.1%. Moreover, in the assay on MDA-MB-468 breast, the growth is 53.8%.
